Measurements reported in PubChem BioAssay (NCI).
The panel holds about 79,000 compounds, 15% with a hit somewhere; the sample as a whole holds those more often. A number with no mark means an inactive call. Calls of active or inactive are those of the source. No stated cut-off is given here; in the data, active means growth inhibition above about 70%; inactive means the rest.

What was measured:
[1] = NCI Yeast Anticancer Drug Screen. Data for the rad50 strain (AID 155);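 further: 0% = growth of vehicle-only cultures of the same strain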; details: S. cerevisiae rad50 strain growth inhibition, active compounds read high
Procedure, shortened: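 Cells are treated with compound, grown, and their growth is then scored against vehicle-only cultures of the same repair-deficient yeast strain.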

[2] = NCI Yeast Anticancer Drug Screen. Data for the mec2-1 strain (AID 157); details: S. cerevisiae mec2-1 strain, active compounds read high
Procedure, shortened: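 mec2-1 yeast strain, carrying an alteration in DNA damage repair or cell cycle control, was exposed to compounds; growth inhibition was measured relative to vehicle-treated controls.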

[3] = NCI Yeast Anticancer Drug Screen. Data for the sgs1 mgt1 strain (AID 161);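 further: 0% = growth of cultures given vehicle only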; details: S. cerevisiae sgs1 mgt1 strain, active compounds read high
Procedure, shortened: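 Growth of a repair-deficient yeast mutant was monitored after compound treatment and expressed as inhibition relative to vehicle-treated cultures.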

[4] = NCI Yeast Anticancer Drug Screen. Data for the cln2 rad14 strain (AID 165);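 further: 0% = growth equal to vehicle treated cultures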; details: S. cerevisiae cln2 rad14 strain, active compounds read high
Procedure, shortened: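 Yeast carrying cln2 and rad14 alterations (cell cycle control and DNA damage repair) were exposed to compounds. Growth inhibition was measured against vehicle-treated controls.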

[5] = NCI Yeast Anticancer Drug Screen. Data for the bub3 strain (AID 167); details: S. cerevisiae bub3 mutant strain, active compounds read high
Procedure, shortened: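 Part of a panel of yeast mutants defective in DNA damage repair or cell cycle regulation. Each strain is grown with compound, and inhibition is calculated relative to solvent-treated cultures.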

[6] = NCI Yeast Anticancer Drug Screen. Data for the mlh1 rad18 strain (AID 175); details: S. cerevisiae mlh1 rad18 strain growth inhibition, active compounds read high
Procedure, shortened: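 Growth inhibition of the yeast strain was measured after compound exposure and expressed relative to vehicle-treated controls. The strain carries defined defects in DNA damage repair.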

[7] = at 5.0 µM (retest, dose inferred, filed as 0.5)
[8] = at 50.0 µM (retest, dose inferred, filed as 5.0)

SMILES | growth inhibition [1, 7] | growth inhibition [1, 8] | growth inhibition ([1]; at 50.0 µM) | growth inhibition [2, 7] | growth inhibition [2, 8] | growth inhibition ([2]; at 50.0 µM) | growth inhibition [3, 7] | growth inhibition [3, 8] | growth inhibition ([3]; at 50.0 µM) | growth inhibition [4, 7] | growth inhibition [4, 8] | growth inhibition ([4]; at 50.0 µM) | growth inhibition [5, 7] | growth inhibition [5, 8] | growth inhibition ([5]; at 50.0 µM) | growth inhibition [6, 7] | growth inhibition [6, 8] | growth inhibition ([6]; at 50.0 µM)
Cc1ccccc1N1C(=O)C(=O)c2cccc(C)c21 | 2% | 98% (active) | 99.2% (active) | 0% | 99% (active) | 99.5% (active) | 1% | 99% (active) | 99.7% (active) | 1% | 98% (active) | 97% (active) | 2% | 99% (active) | 99.8% (active) | 0% | 99% (active) | 83.1% (active)
Cc1cc(NCCCCCCCCNc2cc(C)nc3cc(N(C)C)ccc23)c2ccc(N(C)C)cc2n1 | 18% | 95% (active) | 84.9% (active) | 18% | 97% (active) | 90.5% (active) | 53% | 97% (active) | 26.5% | 24% | 97% (active) | 18.4% | 57% | 97% (active) | 32.1% | 17% | 96% (active) | -17.5%
CN1C(=O)CCCCCCCCCCSc2ccccc21 | 7% | 97% (active) | 99% (active) | 8% | 99% (active) | 99% (active) | 4% | 97% (active) | 99.2% (active) | 7% | 99% (active) | 96.7% (active) | 16% | 98% (active) | 98.3% (active) | 6% | 98% (active) | 98.8% (active)
CC12CCC(=O)C=C1C=CC1C2CCC2(C)C1CCC21CCC(=O)O1 (configuration not stated) | 11% | 99% (active) | 74.6% (active) | 5% | 99% (active) | 80.2% (active) | 7% | 99% (active) | 84% (active) | 2% | 99% (active) | 24.1% | -1% | 99% (active) | 66.7% | 7% | 99% (active) | 72.8% (active)
c1ccc2c(c1)ccc1c2ccc2sc3ccccc3[n+]21 | 71% (active) | 94% (active) | 92.3% (active) | 53% | 96% (active) | 53.9% | 59% | 93% (active) | 91.2% (active) | 62% | 92% (active) | 69.8% | 54% | 92% (active) | 73.5% (active) | 75% (active) | 96% (active) | 91.3% (active)
O=C(OCc1ccccc1CN1CCOCC1)c1ccc(Br)cc1 | -30% | 29% | 77.3% (active) | -2% | -2% | 74.5% (active) | -2% | 77% (active) | 93.7% (active) | -1% | -7% | 51.9% | 2% | 41% | 92.1% (active) | 4% | 36% | 76.1% (active)
COc1ccc2c(c1)O[C@H]1c3ccc(O)cc3OC[C@@H]21 | 1% | 35% | 72.7% (active) | 8% | 36% | 69.5% | -2% | 41% | 68% | 3% | 16% | 50.3% | 5% | 41% | 74.2% (active) | 1% | 53% | 84% (active)
CC[C@@]1(O)C[C@H](OC2CC(N(C)C)C(OC3CC(O)C(OC4CCC(=O)C(C)O4)C(C)O3)C(C)O2)c2c(cc3c(c2O)C(=O)c2c(O)cccc2C3=O)[C@H]1C(=O)OC (some centres not stated) | 95% (active) | 97% (active) | 91.2% (active) | 98% (active) | 99% (active) | 92.8% (active) | 92% (active) | 97% (active) | 91.9% (active) | 92% (active) | 98% (active) | 89.2% (active) | 95% (active) | 98% (active) | 91.8% (active) | 97% (active) | 98% (active) | 92% (active)
O=C(OCC1CCCO1)N(c1ccccc1)c1ccccc1 (configuration not stated) | 12% | -5% | 23.1% | 15% | 21% | 24.3% | 18% | 20% | 46.9% | 30% | 21% | -11.4% | 0% | 16% | 2% | 16% | 40% | 37.7%
N#CC(Br)(C#N)Cc1ccccc1 | 1% | 100% (active) | 98.8% (active) | 8% | 100% (active) | 99.6% (active) | -11% | 90% (active) | 99.1% (active) | -10% | 99% (active) | 99.2% (active) | 9% | 100% (active) | 99.5% (active) | -10% | 100% (active) | 99.3% (active)
COc1ccc(C(=O)c2cc(Br)ccc2O)cc1 | -3% | 4% | 89.3% (active) | -6% | 4% | 71.9% (active) | -1% | 18% | 84% (active) | -20% | -9% | 46% | 3% | 11% | 94.5% (active) | -1% | -2% | 90.1% (active)
C/C(=N\Nc1n[nH]c(=S)n1N)c1c(O)cc(C)oc1=O | -28% | 13% | -23% | 3% | 12% | 12.1% | -1% | 4% | 18.9% | -2% | 9% | -21% | 2% | 3% | 14.1% | -2% | 2% | 16.5%
Nc1n[nH]c(=O)c2cccnc12 | -1% | -13% | 0.7% | 2% | -12% | -7.95% | -1% | -13% | -10.2% | 5% | -13% | 17% | 1% | -4% | 12.9% | 2% | -14% | 3.25%
O=C1OC(OCC#CCOC2OC(=O)C(Cl)=C2Cl)C(Cl)=C1Cl (configuration not stated) | 37% | 99% (active) | 99.4% (active) | 28% | 99% (active) | 99.7% (active) | 46% | 100% (active) | 99.3% (active) | 28% | 99% (active) | 97.8% (active) | 26% | 99% (active) | 98.3% (active) | 46% | 99% (active) | 99.5% (active)
CCCCCCCCN=C(N)c1ccc(C(=O)OCC2CCCCC2)cc1 | 98% (active) | 99% (active) | 99.6% (active) | 99% (active) | 100% (active) | 99.7% (active) | 99% (active) | 99% (active) | 99.7% (active) | 98% (active) | 99% (active) | 99.5% (active) | 98% (active) | 100% (active) | 99.6% (active) | 100% (active) | 100% (active) | 99.7% (active)
COc1ccc(Cc2coc3ccccc3c2=O)cc1OC | -1% | 12% | -0.55% | 2% | 10% | -2.5% | 1% | 18% | 18.4% | 0% | 3% | 3.8% | 23% | 68% | 71.1% (active) | -3% | 12% | 0.95%
COC(=O)c1c(C)cccc1C1CN=NC12Cc1ccccc1C2=O (configuration not stated) | 24% | 32% | 3.9% | 16% | 12% | 6.25% | 23% | 38% | 32.9% | 24% | 16% | 30.8% | 25% | 30% | 19.6% | 23% | 29% | -32.9%
COc1ccc2c(N3CCN(C(=O)C(Cl)(Cl)Cl)CC3)cc(C)nc2c1 | 2% | 4% | 2.05% | 1% | 0% | 0.2% | 1% | 0% | -24.6% | 0% | 0% | -2.9% | 0% | 7% | -0.5% | 3% | 4% | 2.75%
CC(=O)SC(SC(C)=O)SC(C)=O | 11% | 93% (active) | 93.9% (active) | 0% | 98% (active) | 93.1% (active) | 15% | 94% (active) | 93.1% (active) | 20% | 97% (active) | 89.6% (active) | 29% | 99% (active) | 92% (active) | 16% | 99% (active) | 90.5% (active)
